# Screens deposited in PubChem by National Center for Advancing Translational Sciences (NCATS).
# In the library only some 3.3% were active in any assay of this set; here they are far more common.
# AmpC detergent – qHTS Inhibitors of AmpC Beta-Lactamase (assay with detergent); P00811; AmpC hydrolysis of nitrocefin, absorbance 480 nm, 0.01% Triton; Potency, µM (series often up to 114 µM), inactives show at the highest dose activity change, negative = inhibition, usual class: inhibitors; actives 0.041% (n = 370,000);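 also: 0% = no-compound wells and -100% = no-enzyme wells; nearly all actives have a fitted effect of over 25% in size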
# Target sequence (P00811 whole entry, looked up): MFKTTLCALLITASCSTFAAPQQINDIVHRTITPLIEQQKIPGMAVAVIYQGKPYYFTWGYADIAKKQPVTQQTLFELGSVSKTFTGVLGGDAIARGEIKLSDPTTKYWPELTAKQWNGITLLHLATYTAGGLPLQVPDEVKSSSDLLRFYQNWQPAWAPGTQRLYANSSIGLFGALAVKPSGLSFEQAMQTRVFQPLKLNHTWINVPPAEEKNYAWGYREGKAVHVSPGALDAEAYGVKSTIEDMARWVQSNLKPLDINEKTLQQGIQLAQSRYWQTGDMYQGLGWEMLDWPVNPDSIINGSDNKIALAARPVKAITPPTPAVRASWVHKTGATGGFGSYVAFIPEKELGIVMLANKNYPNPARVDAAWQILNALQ
#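 AmpC (5.3 nM in the dispensed reagent) in 20 mM phosphate pH 7.0 with 0.01% (detergent screen) or 0.0001% Triton X-100 was preincubated with compounds for 15 min at room temperature. Nitrocefin was then added from an 800 uM solution, and hydrolysis was followed at 480 nm.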
# AmpC no deterg – qHTS Inhibitors of AmpC Beta-Lactamase (assay without detergent). P00811. AmpC nitrocefin hydrolysis, absorbance 480 nm, 0.0001% Triton. Potency, µM (highest dose often 57.1 µM), for inactives: top-dose activity change, negative = inhibition, actives largely listed as inhibitors. actives 0.52% (n = 330,000);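 also: plate controls were no compound for no effect and no enzyme for full effect; nearly all actives have a fitted effect of over 20% in size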
#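 20 mM phosphate pH 7.0 + 0.01% (detergent screen) or 0.0001% Triton X-100; 5.3 nM AmpC reagent; cpd preinc 15 min RT; nitrocefin (800 uM stock) to start; A480 q20 s × 4 min; Activity was normalised to no-enzyme and no-compound control wells.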
# Sm TGR inh – qHTS Assay for the Inhibitors of Schistosoma Mansoni Peroxiredoxins; Schistosoma mansoni thioredoxin glutathione reductase (TGR), Q962Y6; purified TGR, DTNB reduction, TNB absorbance 405 nm; Potency, µM (top dose mostly 114 µM), inactives show at the top dose activity change, negative = inhibition, usual class: inhibitors; actives 3% (n = 360,000); AID 485364, 2010; also: nearly all actives have a fitted effect of over 60% in size
#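 Kinetic colorimetric format: TGR-catalysed, NADPH-driven DTNB reduction monitored via TNB absorbance. Enzyme dispensed at 20 nM; compound exposure 15 min at room temperature before reaction start.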
# * hit, by the source's call; ? = inconclusive; · = no result shown; [ ] = remark or other dose. Calls follow the shape of the dose curve; as a rule, active = well fitted curve in the direction sought with a large enough effect; inconclusive = small, poorly fitted or top-dose-only effect, or another doubt; inactive = no such curve, though single readings can be large; an effect the other way counts as inactive or inconclusive. Unless noted, % is scaled to controls: 0 for no effect and ±100 for the full control effect; potency is read from the fitted curve at half-maximal effect.
SMILES,AmpC detergent,AmpC no deterg,Sm TGR inh
O=C1NCCN(Cc2ccoc2)C1CC(=O)N(Cc1ccccc1)CC1CCC1 (stereo unspecified),4%,56%,10µM*
O=S(=O)(C/C(=C/CO)S(=O)(=O)c1ccccc1)c1ccccc1,1%,-13%,4.5µM*
COc1ccc(-n2c(CN3CCN(c4ccccc4)CC3)nc3ccc([N+](=O)[O-])cc3c2=O)c(OC)c1,-20%,54%,?
CCOc1cccc(C(=O)N(Cc2ccc(C)o2)C2CCS(=O)(=O)C2)c1 (stereo unspecified),20%,·,-1%
COc1cc(C(=O)NCCNC(=O)C2CCCNC2=O)cc(OC)c1OC (stereo unspecified),2%,-2%,10%
CCOC(=O)C1=C(COC(=O)/C=C/c2cccc([N+](=O)[O-])c2)NC(=O)NC1C (stereo unspecified),-2%,-8%,-1%
COc1ccc(C2/C(=C(/O)c3ccc(Br)cc3)C(=O)C(=O)N2C)cc1OC (stereo unspecified),-7%,-16%,0%
Cn1c(O)c(C2=NN(C(=O)CCl)C(c3ccccc3)C2)c(=O)n(C)c1=O (stereo unspecified),5%,-33%,13µM*
COc1ccc(NC(=O)COC(=O)/C=C/C(=O)OCC(=O)Nc2ccc(OC)c(Cl)c2)cc1Cl,?,-23%,?
O=C(CCCCCNC(=O)c1ccccc1)C[N+](=O)[O-],-3%,-29%,-21%
Cc1ccc(CN(C(=O)COc2ccc(Cl)c(C)c2)c2ccccn2)o1,2%,·,-15%
O=C1S/C(=C\C=C\c2ccco2)C(=O)N1c1ccccc1,-12%,-43%,45µM*
COc1ccc([C@@H]2CC=C(C(=O)O)[C@H](c3ccccc3F)N2S(=O)(=O)c2ccccc2C)cc1,?,-15%,-5%
CCc1cccc(CC)c1-n1c(SCC(=O)N2CCc3ccccc32)nc(O)cc1=O,·,-22%,·
COCCn1c(SCC(=O)c2ccc3c(c2)OCCO3)nnc1-c1ccco1,4%,-8%,-25%
O=C(Nc1ccc2c(c1)nc1n2CCN(C2CCCCC2)C1)NC1CCCCC1,-2%,-9%,13µM*
CCCSC(=S)c1c(C)[nH]n(-c2ccccc2)c1=O,-3%,-26%,?
COc1ccc2cc(-c3nc(Cl)c4c5c(sc4n3)CCCC5)c(=O)oc2c1,2%,·,-8%
Cc1c(C(=O)N2CCCCCC2)c(S(=O)(=O)N(Cc2ccccc2)C(C)(C)C)c(C)n1C,22%,·,-7%
O=C(NCc1ccc(Cl)cc1)c1ccc(NC(=O)N2CC3CCCN3c3ccccc32)cc1 (stereo unspecified),3%,·,-20%
O=C(NCCN1CCN(Cc2ccccc2)CC1)c1ccc(CS(=O)(=O)c2ccc(Br)cc2)o1,-3%,99%,-35%
CSc1ccc(CCNC(=O)c2ccc(CS(=O)Cc3ccccc3Cl)o2)cc1 (stereo unspecified),0%,62%,-20%
CCOC(=O)C1=C(C)N=c2s/c(=C\c3ccc(O)c([N+](=O)[O-])c3)c(=O)n2C1c1ccccc1OC (stereo unspecified),-13%,-30%,-10%
CCCCn1c(N)c(N(CC(C)C)C(=O)C2CC(=O)N(Cc3ccccc3)C2)c(=O)[nH]c1=O (stereo unspecified),-13%,-3%,-2%
Cc1ccc(SCC(=O)OC(C)C(=O)NC2CCCCC2C)c(C)c1 (stereo unspecified),-7%,19%,-16%
SMILES,AmpC detergent,AmpC no deterg,Sm TGR inh
CN(C)CCCN(C(=O)CCS(=O)(=O)c1ccccc1)c1nc2cc3c(cc2s1)OCO3,-4%,56%,4µM*
O=C(Cn1cc(SCc2ccccc2Cl)c2ccccc21)N1CCCCCC1,2%,·,0%
COc1ccc(N)cc1-n1c(C)ccc1C,-2%,-13%,16µM*
OCCC1CN(Cc2ccc3nonc3c2)CCN1Cc1ccsc1 (stereo unspecified),7%,0%,0%
O=C(Nc1cccc(F)c1)/C(=C\c1cccnc1)NC(=O)c1ccco1,-1%,-18%,4%
C[C@H](NC(=O)c1nc[nH]c1C(=O)NC1CCNCC1)C(=O)OC(C)(C)C,2%,-16%,-1%
COc1ccc(OC)c(C2C(C#N)=C(N)N(N(C)C)C3=C2C(=O)CCC3)c1 (stereo unspecified),0%,-15%,-11%
C/C(CC(=O)Nc1ccc(F)cc1F)=N\NC(=O)C(=O)N1CCCCC1,?,-10%,-13%
O=c1[nH]c(C2CCN(S(=O)(=O)c3ccc(C(F)(F)F)cc3)CC2)nc2c1nnn2Cc1ccccc1,-21%,2%,-1%
COc1cc(NC(=O)CC(C)n2ccnc2)cc(OC)c1 (stereo unspecified),-4%,-4%,1%
COCCNC(=S)Nc1ccc(N2CCOCC2)c(S(=O)(=O)Nc2ccccc2OC)c1,-1%,10µM*,-2%
CCN1C(=O)N[C@@H](CCc2ccccc2)[C@@H](C(=O)OC)[C@H]1C,4%,-1%,2.2µM*
Cc1[nH]n(-c2ccccc2)c(=O)c1C(C[N+](=O)[O-])c1ccc(Cl)cc1 (stereo unspecified),0%,-30%,1.6µM*
Cc1ccc(OCCCC(=O)NC2CCCCC2)cc1,0%,0%,40µM*
O=[N+]([O-])c1cc(S(=O)(=O)C(F)(F)F)ccc1NCC1CCCO1 (stereo unspecified),?,3%,11%
CC1=CCC2COC(c3ccc[n+](Cc4ccccc4)c3)C1C2 (stereo unspecified),-7%,2%,35µM*
C/C(=C\C(=O)OCC(=O)NCc1ccccc1)C(=O)OCC(=O)NCc1ccccc1,?,0%,-9%
O=C(O)CCc1ccc(-c2cccs2)n1NC(=O)c1ccccc1Br,0%,-18%,?
CCC(Oc1ccccc1)C(=O)NC1C(=O)N2C1SC(C)(C)C2C(=O)O (stereo unspecified),32µM*,28µM*,·
COc1ccc(NC(=S)Nc2ccc(OC)cc2OC)c(OC)c1,?,-9%,-3%
O=c1c2c([nH]c3ccccc13)C(=C1CCCC1)CC2,?,-32%,13µM*
CC(C(=O)Nc1ccc2c(c1)OCO2)n1cnc2c1c(=O)n(C)c(=O)n2C (stereo unspecified),4%,-11%,7%
O=C(O)CCc1cc(I)c(Oc2ccc(O)c(I)c2)c(I)c1,-4%,-38%,?
CCOC(CNC(=O)c1cc(C)nn1-c1ccccc1)OCC,-7%,-1%,20%
O=C(CCS(=O)(=O)c1ccc(Cl)cc1)Nc1nccs1,-13%,-15%,-3%
C#CCn1c(=NC(=O)c2ccc(Br)s2)sc2cccc(OC)c21,?,1.4µM*,3%
CC1(C)Oc2ccc(C(=O)Nc3ccccc3)cc2N(CC#N)C1=O,2%,-32%,-12%
N#Cc1ccccc1NC(=O)CSc1n[nH]c(-c2ccco2)n1,-7%,8%,-1%
CN(c1ccccc1)S(=O)(=O)c1cccc(NC(=O)c2ccc(=O)[nH]n2)c1,·,2µM*,·
